# In the library only some 5.9% were active in any assay of this set; here they are far more common.
# KB-V1 MDR tox: qHTS assay for MDR1-selective chemotherapeutics: Primary screen using the drug-selected MDR subline cells KB-V1 | KB-V1 MDR cells viability, CellTiter-Glo, 72 h | Potency, µM (doses to about 46.1 µM), usual class: cytotoxic | 400,000 compounds, 3.4% hits | AID 1347076, 2019; note: % is set by controls: 0 for no effect and ±100 for the full control effect; nearly all actives have a fitted effect of over 60% in size
#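 Luminescent ATP read-out (CellTiter-Glo, 10 min) measures survival of drug-selected KB-V1 MDR cells after 72 h, 37 degrees C compound exposure. Medium: phenol-red-free DMEM, 10% FBS. Values from fitted concentration-response curves.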
# HepG2 tox-1: qHTS for Inhibitors of TGF-b: Cytotox Counterscreen; Potency, µM (highest dose often 46.1 µM), for the others: top-dose activity change, negative = cytotoxicity, usual class: cytotoxic; HepG2 CAGA-GFP viability, ATP luminescence, 18 h; 410,000 compounds, 0.76% hits
#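 CellTiter-Glo luminescence gave cytotoxicity after 18 hours at 37 degrees C. The cells were HepG2 CAGA-GFP in 1% FBS DMEM, stimulated with 500 pg/mL TGF-beta after compound addition. %Activity was normalised to no-cell wells (complete cell-killing) and DMSO (no toxicity), and curves were fitted and classified.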
# TGFb SMAD3 inh: qHTS for Inhibitors of TGF-b | HepG2 CAGA-GFP TGF-b/SMAD3 reporter, GFP fluorescence, 18 h; TGF-beta stimulated, 500 pg/mL final | Potency, µM (top dose mostly 46.1 µM), without a hit: top-dose activity, negative = inhibition, hits mostly inhibitors | 410,000 compounds, 1.2% hits | AID 588855, 2011; note: % is set by controls: 0 for no effect and ±100 for the full control effect; nearly all actives have a fitted effect of over 65% in size
#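 Smad-responsive CAGA-GFP expression was quantified in HEPG2 cells exposed to compounds and 500 pg/mL final TGF-beta for 18 h at 37 degrees C; unstimulated wells defined full inhibition.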
# KB-3-1 tox: qHTS assay for MDR1-selective chemotherapeutics: Primary screen using the parental adenocarcinoma cell KB-3-1; KB-3-1 viability, CellTiter-Glo ATP luminescence, 72 h; Potency, µM (top dose mostly 46.1 µM), most hits filed as cytotoxic; 400,000 compounds, 1.4% hits; note: % is set by controls: 0 for no effect and ±100 for the full control effect; nearly all actives have a fitted effect of over 60% in size
#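 Using CellTiter-Glo luminescence, growth of non-resistant KB-3-1 adenocarcinoma cells is assessed 72 h after pin-tool compound addition at 37 °C. Normalized responses across the concentration series yield fitted curves.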
# S2 tox: Viability Counterscreen for Primary qHTS for Inhibitors of ATXN expression; S2 cells (HEK-293 line with an ATXN2-luciferase reporter) viability, CellTiter-Fluor protease fluorescence, 24 h; Potency, µM (highest dose often 56.7 µM), most hits filed as cytotoxic; 400,000 compounds, 0.49% hits; AID 651635, 2014; note: nearly all actives have a fitted effect of over 40% in size
# ATXN2 expr inh: Primary qHTS for Inhibitors of ATXN expression | HEK-293 ATXN2-luciferase reporter, luminescence, 24 h | Potency, µM (top dose mostly 57 µM), for the others: at the highest dose activity change, negative = inhibition, most hits filed as inhibitors | 360,000 compounds, 0.72% hits | AID 1745845, 2022; note: % is set by controls: 0 for no effect and ±100 for the full control effect; nearly all actives have a fitted effect of over 55% in size
#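 ATXN2-luciferase reporter cells (luciferase flanked by upstream and downstream ATXN2 gene portions) were treated 24 h at 37 °C with compounds at up to 57 uM. SteadyGlo luminescence gave expression; GF-AFC fluorescence gave viability.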
# TGFb CAGA inh: qHTS for Inhibitors of TGF-b: Confirmation of Cherry Picks; shares compounds with TGFb SMAD3 inh; 1,600 compounds, 63% hits; Potency, µM (highest dose often 46.1 µM), inactives show at the top dose activity, negative = inhibition, hits mostly inhibitors; HepG2 CAGA-GFP TGF-b reporter, GFP fluorescence, 18 h; cells stimulated with TGF-beta, 500 pg/mL; AID 720534, 2013; note: % is set by controls: 0 for no effect and ±100 for the full control effect; nearly all actives have a fitted effect of over 65% in size
# HepG2 tox-2: qHTS for Inhibitors of TGF-b: Cytotox Counterscreen for Cherry Picks; shares compounds with TGFb SMAD3 inh; HepG2 CAGA-GFP viability, ATP luminescence, 18 h; cells stimulated with TGF-beta, 500 pg/mL; Potency, µM (doses to about 46.1 µM), for the others: at the highest dose activity, negative = cytotoxicity, most hits filed as inhibitors; 1,600 compounds, 27% hits; note: % is set by controls: 0 for no effect and ±100 for the full control effect; nearly all actives have a fitted effect of over 70% in size
# TGFb CCL64 inh: qHTS for Inhibitors of TGF-b: CCL64 Cells Orthogonal Assay for Cherry Picks; 1,600 compounds, 41% hits; CCL64 CAGA-GFP reporter, TGF-b stimulated, GFP fluorescence, 18 h; AID 720536, 2013; shares compounds with TGFb SMAD3 inh; Potency, µM (titrated, usually from 46.1 µM), for the others: at the highest dose activity, negative = inhibition, usual class: inhibitors; note: nearly all actives have a fitted effect of over 65% in size
# TGFb COP inh: qHTS for Inhibitors of TGF-b: Hit Validation in HepG2 Cells using COP promoter; 1,600 compounds, 3% hits; HepG2 COP-GFP TGF-b reporter, GFP fluorescence, 18 h; cells stimulated by added recombinant TGF-beta; Potency, µM (highest dose often 46.1 µM), for inactives: at the top dose activity, negative = inhibition, most hits filed as inhibitors; AID 720537, 2013; shares compounds with TGFb SMAD3 inh; note: nearly all actives have a fitted effect of over 70% in size
# Starred values were filed as active, the others as inactive; i = inactive; ? = inconclusive; . = no result shown; ! = a repeat was not active. Calls come from the whole dose curve; as a rule, active = well fitted curve in the direction sought with a large enough effect; inconclusive = small, poorly fitted or top-dose-only effect, or another doubt; inactive = no such curve, though single readings can be large; an effect the other way counts as inactive or inconclusive. Potency is the fitted concentration of half-maximal effect.
SMILES,KB-V1 MDR tox,HepG2 tox-1,TGFb SMAD3 inh,KB-3-1 tox,S2 tox,ATXN2 expr inh,TGFb CAGA inh,HepG2 tox-2,TGFb CCL64 inh,TGFb COP inh
COc1ccc(C(=O)Nc2oc(-c3ccccc3)c(-c3ccccc3)c2C#N)cc1,?,-27.6%,-22.8%,?,i,-2.9%,.,.,.,.
O=C1C2C3C=CC(C3)C2C(=O)N1c1ccc(Cc2ccncc2)cc1 (stereo not drawn),i,-19.4%,?,i,i,-1.0%,.,.,.,.
Cc1cccc(N2CCN(CC(=O)NCC3CCCCC3)CC2)c1C,?,-38.5%,10µM*,i,i,-20.1%,-24.3%,-5.6%,?,12.4%
Cn1cc(S(=O)(=O)N2CCCCCC2)cc1C(=O)Nc1ccccc1F,i,-9.3%,-6.4%,i,i,-8.2%,.,.,.,.
CC(=O)Oc1ccccc1C(=O)C=Cc1cccc([N+](=O)[O-])c1,5.8µM*,-30.9%,7.08µM*,14.6µM*,.,?,10.3µM*,?,5.8µM*,?
CCC1=C(CC2NCCc3ccccc32)CC2c3cc(OC)c(OC)cc3CCN2C1 (stereo not drawn),?,-28.9%,2.82µM*,6.51µM*,?,8.91µM*,1.46µM*,?,5.17µM*,22.2%
Cc1ccc(OCCN2C(=O)C(=O)c3cc(C)ccc32)cc1,?,-2.0%,6.5%,?,?,-2.7%,.,.,.,.
CCOC(=O)C1=C(CC)Nc2ccccc2N=C1NC(=O)Nc1ccc(Cl)c(Cl)c1,i,-36.0%,7.08µM*,?,?,?,18.4µM*,?,6.51µM*,81.0%
COC(=O)CSC1=C(C#N)C(c2ccc(C(C)C)cc2)CC(=O)N1 (stereo not drawn),i,-6.3%,-0.6%,i,i,-11.9%,.,.,.,.
Cc1ccccc1-n1c(-c2ccoc2C)n[nH]c1=S,i,2.8%,9.4%,i,i,-1.0%,.,.,.,.
CCC(C)Sc1cccc(-c2nc3cc(C)ccn3c2NC2CCCCC2)c1 (stereo not drawn),16.4µM*!,-29.2%,11.2µM*,?,?,?,?,?,18.4µM*,40.4%
Nc1ccc(C(=O)c2cc3c(ccc4ccccc43)[nH]2)cc1,.,.,.,.,.,-12.5%,.,.,.,.
COc1cc(/C=N/n2c(SC)nnc(C(C)(C)C)c2=O)ccc1O,i,-12.8%,3.16µM*,i,i,12.1%,?,10.9%,-5.5%,2.1%
O=C(Nc1ncccn1)c1cc([N+](=O)[O-])cc([N+](=O)[O-])c1,i,-10.6%,-7.7%,i,i,1.2%,.,.,.,.
CCC(C)COC(=O)C(C#N)c1nc2ccccc2nc1N1CCCCC1 (stereo not drawn),i,1.1%,-0.8%,i,i,-5.0%,.,.,.,.
COc1cc(C(=O)NCC(c2ccc(F)cc2)N2CCOCC2)ccc1OCc1ccccc1Cl (stereo not drawn),i,-16.0%,20µM*,i,i,-9.1%,?,?,?,67.8%
C=CCn1c(CSCc2ccc(Cl)cc2)nnc1SCC(=O)NCc1ccccc1,i,-39.5%,8.91µM*,i,?,11.9%,?,-8.7%,-33.8%,4.6%
Cc1c(C(=O)NCCc2ccc(S(N)(=O)=O)cc2)sc2nc3n(c(=O)c12)CCCC3,i,3.4%,0.7%,i,.,.,.,.,.,.
Cc1c(NC(=O)c2nc3ccccc3nc2N2CCCCC2)cccc1[N+](=O)[O-],i,-25.3%,67.6%,i,i,13.0%,.,.,.,.
CCN1CCN(c2ncc3c(n2)CCN(CC(C)C)C3)CC1,i,-13.6%,20.3%,i,i,-1.8%,.,.,.,.
CN(C)S(=O)(=O)c1ccc(Cl)c(NC(=O)CN2CCC(Cc3ccccc3)CC2)c1,?,-0.8%,?,i,i,-14.6%,13µM*,?,?,17.3%
N#CCC1c2ccccc2CCN1C(=O)Nc1ccc(Cl)cc1 (stereo not drawn),i,-19.5%,-20.6%,i,i,-5.9%,.,.,.,.
COc1ccc(C)cc1N=Nc1ccc(O)c2ncccc12,i,-33.6%,7.08µM*,i,i,.,6.51µM*,-15.9%,2.31µM*,7.7%
Cc1c(C(=O)N(C)C2CCOC2)sc2ncnc(NCc3ccc4c(c3)OCO4)c12 (stereo not drawn),.,.,.,.,i,.,.,.,.,.
Cc1cccc(COCC(CC(C)C)N2CCN(C(=O)c3ccc(C(C)(C)C)cc3)CCC2=O)c1 (stereo not drawn),?,-110.7%,8.91µM*,?,?,?,?,?,?,?
COC(=O)c1cc(-c2ccc(OC)c(OC)c2)n[nH]1,i,-1.7%,-1.2%,i,?,13.5%,.,.,.,.
Cc1ccccc1C(=O)c1c[nH]c(C(=O)N2CCN(c3ccccc3F)CC2)c1,i,15.3%,?,i,i,-3.4%,13µM*,-19.0%,?,2.8%

# Bioassay records from PubChem BioAssay.
